Screen size: about 52,000 compounds; about 4,300 (8.3%) were called active. Rule as the data show it: active = survival mostly below about 52% (no sharp cut-off); inactive = mostly above about 56%. Many of the other results were omitted from the sample, so actives are more common in it than they were.

This is an account of results in PubChem BioAssay AID463173 (ICCB-Longwood Screening Facility, Harvard Medical School, 2010).

For the assay, the system named is DeltatarO mutant. In words: growth inhibition of S. aureus wild type versus tarO mutant, primary screen, teichoic acid synthesis inhibitors, RN4220, OD600 (AID 463173). The note with it: OD600, 18 h, stronger effect = lower value, screened at 18.75 µg/mL (by protocol).
Turning to `CCOc1ccc(CCNC(=O)CN2C(=O)COc3ccc(S(=O)(=O)N4CCCC4)cc32)cc1`, the survival was 69% (inactive).
As to `COc1cccc(C(=O)Nc2ccccc2C(=O)OCc2cc(=O)n3nc(C4CC4)sc3n2)c1`, the survival is 65% (inactive).
Regarding `Cc1ccc(C2=CC(c3ccc(Cl)cc3)n3nc(-c4ccc(C)cc4)nc3N2)cc1` (stereo not given), the survival is 44% (inactive).
For the compound `Cc1ccc(NC(=O)c2nnn(Cc3cccc(C(F)(F)F)c3)c2N)c(C)c1`, the survival is 86% (inactive).
For the compound `O=C(NCCc1ccc(Cl)cc1)C1COc2ccccc2C1` (stereo not given), the survival is 69% (inactive).
Consider `CCCC(=O)Nc1nc2c(s1)CC(C(C)(C)C)CC2` (stereo not given), for which the survival was 14% (active).
As for `CC(=O)Oc1ccc(C(=O)NC2CCSC2=O)cc1` (stereo not given), the survival is 72% (inactive).
On to `CCCCNC(=O)C1CCN(c2nc(OC)nc(OC)n2)CC1`, for which the survival was 83% (inactive).
`Cc1cc(Nc2ccc(F)cc2)n2c(nc3ccccc32)c1C#N`: the survival is 89% (inactive).
`O=C(Nc1nc2c(Cl)cccc2s1)c1ccc(S(=O)(=O)N2CCc3ccccc32)cc1`: the survival is 69% (inactive).
As for `CCCCS(=O)(=O)c1oc(-c2ccc(F)cc2)nc1S(=O)(=O)c1ccc(C)cc1`, the figure is 30% (active).
With `Cc1ccc(C(=O)O)cc1NC(=O)c1nsc2ccccc12`, the survival is 103% (inactive).
Regarding `Cc1ccc2nc(CSc3nnc(NC(=O)C(C)C)s3)cc(=O)n2c1`, the survival is -1% (active).
With `OCc1nc2ccc(-c3ccc4nc(CO)[nH]c4c3)cc2[nH]1`, the survival is 51% (inactive).
With `CCCCC(=O)N1CC(=O)Nc2ccc(F)cc2C1c1ccc(F)cc1` (stereo not given), the survival is 60% (inactive).
As for `CC1=C(C(=O)Nc2ccc(C)cc2C)C(c2ccccc2C)n2ncnc2N1` (stereo not given), the survival is 100% (inactive).
As to `CCN1CCN(C(=O)Cn2ncc3c4ccccc4n(Cc4c(C)cc(C)cc4C)c3c2=O)CC1`, the survival was 124% (inactive).
For the compound `Cc1ccccc1NC(=O)c1cc2c(-c3ccccc3)nn(-c3ccccc3)c2s1`, the survival was 57% (inactive).
Consider `Cc1cc2c(cc1S(=O)(=O)N(CCN(C)C)Cc1ccco1)OCC(=O)N2`, for which the survival was 98% (inactive).
Turning to `NNc1ccc2nnc(C(F)(F)F)n2n1`, the survival is 73% (inactive).
As for `CC(=O)c1ccc(-n2c(CCC(=O)O)ccc2-c2cccs2)cc1`, the survival was 65% (inactive).
As for `Cn1nc(CC(=O)Nc2ccc(N3CCN(C(=O)OC(C)(C)C)CC3)cc2)c2ccccc2c1=O`, the survival is 84% (inactive).
For `Cc1cc(=O)[nH]c2nnc(SCc3ccc(Cl)cc3Cl)n12`, the survival was 123% (inactive).
For `COc1cccc(CNC(=O)c2cc(S(=O)(=O)N3CCCCC3)c[nH]2)c1`, the survival was 64% (inactive).
Turning to `CCN1CCN(c2cc(C)c3cc(NC(=O)c4ccccc4F)ccc3n2)CC1`, the survival was 43% (active).
On to `CCN(C(=O)Cn1cc(C(=O)c2ccc(F)cc2)c(=O)c2ccc(C)nc21)c1cccc(C)c1`, for which the survival is 71% (inactive).
With `CCOC(=O)c1c(C)[nH]c(C)c1S(=O)(=O)N1CCC(C(=O)NCc2ccccc2)CC1`, the survival is 81% (inactive).
Turning to `CC(C)(C)NC(=O)c1oc2ccccc2c1NC(=O)c1ccc(F)cc1`, the survival was 71% (inactive).
Regarding `Cc1ccc(OCCn2cc(C(=O)C3CCCCC3)c3ccccc32)cc1`, the survival was 3% (active).
For the compound `COc1cc2c(C(=O)Nc3cc(OC)c(OC)c(OC)c3)cn(C)c(=O)c2cc1OC`, the survival was 63% (inactive).
`O=C(Nc1cccc(F)c1)c1oc2ccccc2c1NC(=O)C12CC3CC(CC(C3)C1)C2`: the survival was 72% (inactive).
In the case of `CCC(Oc1ccccc1F)C(=O)Nc1cc(-c2ccccc2)no1` (stereo not given) it was 35% (active); in that of `O=C(CSc1nc2ccccc2nc1Cc1ccccc1F)Nc1cccc(C(F)(F)F)c1`, 35% (active).
Consider `Cc1ccccc1C(=O)Nc1sc2c(c1C(=O)NCc1ccco1)CCC(C(C)(C)C)C2` (stereo not given), for which the survival is 109% (inactive).
For `COc1cccc(NC(=O)CSc2cc(C)c3ccccc3n2)c1`, the survival is 72% (inactive).
As to `CCOc1ccc(OCc2ccc(C(=O)Nc3cc(OC)c(OC)c(OC)c3)o2)cc1`, the survival was 54% (active).
As for `O=S1(=O)c2ccccc2N(Cc2cccc(Cl)c2)c2ccccc21`, the figure is 0% (active); as for `CN1C(C(=O)Nc2cccc(O)c2)=CC(c2cccs2)=NS1(=O)=O`, 87% (inactive); as for `COc1cccc(-n2nnc3c(sc4nc(C)cc(C)c43)c2=O)c1`, 91% (inactive).
On to `Cc1ccc(C2c3c(-c4cc(C)ccc4O)n[nH]c3C(=O)N2Cc2ccco2)cc1` (stereo not given), for which the survival is 1% (active).
Consider `CCN(c1ccccc1)c1nnc(NC(=O)Nc2ccc(C)cc2)s1`, for which the survival was 89% (inactive).
In the case of `Cc1cccc(N2C(=O)C3C(C(=O)NC4CC4)C4C=CC3(O4)C2C(=O)NC2CCCC2)c1` (stereo not given) it was 75% (inactive); in that of `COc1ccccc1OCC(=O)Nc1c(C(=O)c2ccc(C)cc2)oc2ccccc12`, 82% (inactive); in that of `CCOC(=O)c1ccc(NC(=O)c2cnn(-c3ccc(C)cc3C)c2C2CCN(C(=O)OC(C)(C)C)CC2)cc1`, 93% (inactive).
For `CN(Cc1ccccc1)c1nc(-c2ccc(F)cc2)cc(C(F)(F)F)n1`, the survival was 72% (inactive).
In the case of `Cc1ccc(NC(=O)c2ccccc2Br)c(C(=O)c2ccccc2)c1`, the survival was 26% (active).
In the case of `CCc1ccc(NC(=O)N(Cc2cn(CC)c3ccccc23)C2CCCCC2)cc1`, the survival is -13% (active).
As for `CC1CCC(NC(=O)CCc2cn(Cc3ccc(F)cc3)c3ccccc23)CC1` (stereo not given), the survival was 60% (inactive).
As for `COc1ccc(-c2cc(C(=O)Nc3c(C)nn(Cc4ccc(C)cc4)c3C)no2)cc1OC`, the figure is 60% (inactive).
As to `C=CCn1c(C#N)c(N)sc1=N`, the survival was 96% (inactive).
For `Cn1c(Oc2cccc(Cl)c2)nc2c1c(=O)n(Cc1ccccc1Cl)c(=O)n2C`, the survival is 66% (inactive).
Turning to `COc1ccc(N2C(=O)C(CC(=O)Nc3ccccc3)N(CCC3=CCCCC3)C2=O)cc1` (stereo not given), the survival is 72% (inactive).
In the case of `COc1ccc2c(c1)Cc1sc(NC(=O)c3ccccc3C)nc1-2`, the survival was 102% (inactive).
As to `Cc1ccc(CN2C(=O)c3ccccc3Sc3ccc(C(=O)NC4CCCCC4)cc32)cc1`, the survival is 100% (inactive).
With `CC(C)c1cccc(C(C)C)c1NC1=NS(=O)(=O)c2ccccc21`, the survival is 76% (inactive).
As for `CSc1ncc(Cl)c(C(=O)Nc2ccc(S(=O)(=O)N3CCCC(C)C3)cc2)n1` (stereo not given), the figure is 79% (inactive); as for `COc1cccc(C(=O)Nc2ccc(C(=O)OCc3cc(=O)n4nc(C5CC5)sc4n3)cc2)c1`, 79% (inactive); as for `CC1CCCCN1C(=O)CN1CCSc2ccccc21` (stereo not given), 74% (inactive).
For `CC(C)NC(=O)c1ccc2c(c1)nnn2C`, the survival was 78% (inactive).
As for `COc1ccc(CCN=C(N)Nc2nc(C)cc(C)n2)cc1`, the survival is 39% (active).
